These results are taken from PubChem BioAssay (NCATS).

Inconclusive results are not listed. Activity calls are given as the source filed them. Unless noted, the call rests on the fitted dose curve; in most records, active means well fitted curve in the direction sought with a large enough effect; inconclusive means small, poorly fitted or top-dose-only effect, or another doubt; inactive means no such curve, though single readings can be large; an effect the other way counts as inactive or inconclusive.

Test [1] addresses Luciferin 4-monooxygenase (Photinus pyralis) (UniProt P08659). The experiment in a line: Biochemical firefly luciferase enzyme assay for NPC (AID 624030). Further: nearly all actives have a fitted effect of over 70% in size. Further: potency means the concentration at half of the fitted maximal effect. The essentials: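 Purified P. pyralis luciferase at 10 nM in 50 mM Tris Acetate (final), luminescence read within 5 minutes of enzyme addition to compounds. Activity normalised to PTC124 versus DMSO; concentration-response curves classed by r2, magnitude and activity.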

A short description of test [2]: S16 Schwann cell viability assay (CellTiter-Glo assay) (AID 624031). Further: nearly all actives have a fitted effect of over 70% in size. Further: potency means the concentration at half of the fitted maximal effect. The essentials:
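Native S16 rat Schwann cells in DMEM/10% FBS without phenol red were incubated overnight, then exposed to compounds for 24 h at 37 °C/5% CO2. Viability was read as ATP luminescence (CellTiter-Glo), normalized to no-cell wells and DMSO (0%).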

The nature of test [3]: S16 Schwann cell PMP22 intronic element firefly luciferase assay (AID 624032). Further: nearly all actives have a fitted effect of over 30% in size. Further: potency means the concentration at half of the fitted maximal effect. The method in brief: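 Rat S16 Schwann cells stably carrying firefly luciferase driven by a PMP22 intronic element, in 10% FBS, treated 24 h at 37 C. ONE-Glo luminescence normalized to PTC124 control and DMSO (0%); curves classed by r2, magnitude and activity.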
The nature of test [4]: S16 Schwann cell PMP22 intronic element beta-lactamase assay (AID 624044; calls by dose curve; further: nearly all actives have a fitted effect of over 15% in size; further: potency means the concentration at half of the fitted maximal effect). The essentials: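 Rat S16 Schwann cells with beta-Lac driven by a PMP22 intronic element, compound-treated 24 h at 37 °C. LiveBLAzer FRET B/G read: 460 nm normalized to potassium clavulanate vs DMSO; 535 nm FRET as viability; concentration-effect curves classified.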
Test [5] deals with Glutaminase kidney isoform, mitochondrial (Homo sapiens) (UniProt O94925). The test can be described thus: qHTS for Inhibitors of Glutaminase (GLS): LOPAC Validation (AID 624146). Further: nearly all actives have a fitted effect of over 60% in size. Further: potency means the concentration at half of the fitted maximal effect. The method in brief:
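Human kidney-isoform GLS in 45 mM KH2PO4 pH 8.2, 0.02% Tween-20, with compound, started with 1mM L-Glutamine (added stock). Glutamate oxidase/HRP/Amplex red coupled fluorescence read at start and after 30 min at RT.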
(In general: qHTS replaces the single test concentration by a dilution series.)

Test [6] can be described thus: qHTS of Trypanosoma Brucei Inhibitors: LOPAC Validation (AID 624147). Further: potency means the concentration at half of the fitted maximal effect. The essentials:
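TbPYK + substrate in 50 mM TEA pH 7.2, 100 mM KCl, 10 mM MgCl2, 0.05% BSA, 0.01% Tween-20; cpd pinned; ADP 130 uM final; 45 min RT; Kinase-Glo Plus 10 min; luminescence endpoint.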

Test [7] has as its target Glucagon-like peptide 1 receptor (Homo sapiens) (UniProt P43220). The experiment in a line: qHTS of GLP-1 Receptor Agonists: LOPAC Validation (AID 624148).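 Further: higher luminescence signal means agonism.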 The method in brief: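 HEK293 cells stably co-expressing GLP-1R and a cAMP-responsive luciferase reporter, plated 12 hours before compound, then incubated 4-6 hr at 37 deg C. Luminescence read 12 min after detection reagent.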

Test [8] can be described thus: HTS Assay for Allosteric Antagonists of the Human D2 Dopamine Receptor: Hit Validation in HTRF (AID 624455). Further: potency means the concentration at half of the fitted maximal effect.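 Further: stable D1 dopamine receptor cell line scored for blocking the D1 response.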 The method in brief: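 Hit validation in cells stably expressing the D1 dopamine receptor, run in HTRF format. Compounds were tested for their ability to inhibit the D1-mediated response.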
The nature of test [9]: qHTS of Nrf2 Activators: LOPAC Validation (AID 624149). The method in brief: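 AREc32_Fluc cells, 1000/well in OPTI-MEM with 5% FBS, grown overnight, then exposed to compounds for 24 hr at 37 deg C, 5% CO2. ARE-driven firefly luciferase read by Steady-Glo luminescence after 30 min at RT.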

Luciferin 4-monooxygenase (Photinus pyralis), sequence (P08659 whole entry, looked up): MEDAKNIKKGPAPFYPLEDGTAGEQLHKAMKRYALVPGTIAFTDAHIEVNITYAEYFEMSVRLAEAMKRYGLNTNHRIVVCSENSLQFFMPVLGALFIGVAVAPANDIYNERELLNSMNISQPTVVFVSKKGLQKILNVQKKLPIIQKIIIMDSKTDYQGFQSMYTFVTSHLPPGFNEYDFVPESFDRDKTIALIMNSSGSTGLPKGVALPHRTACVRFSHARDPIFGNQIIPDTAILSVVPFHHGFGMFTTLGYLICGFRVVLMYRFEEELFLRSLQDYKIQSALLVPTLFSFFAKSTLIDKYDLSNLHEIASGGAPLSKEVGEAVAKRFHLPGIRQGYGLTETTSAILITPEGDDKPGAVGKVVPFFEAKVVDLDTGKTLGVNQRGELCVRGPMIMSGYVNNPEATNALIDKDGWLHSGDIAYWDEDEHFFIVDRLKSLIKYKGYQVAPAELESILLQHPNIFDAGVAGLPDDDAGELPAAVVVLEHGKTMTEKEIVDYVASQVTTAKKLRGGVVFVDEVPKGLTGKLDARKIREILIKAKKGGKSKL
Glutaminase kidney isoform, mitochondrial (Homo sapiens), sequence (O94925 whole entry, looked up, canonical isoform): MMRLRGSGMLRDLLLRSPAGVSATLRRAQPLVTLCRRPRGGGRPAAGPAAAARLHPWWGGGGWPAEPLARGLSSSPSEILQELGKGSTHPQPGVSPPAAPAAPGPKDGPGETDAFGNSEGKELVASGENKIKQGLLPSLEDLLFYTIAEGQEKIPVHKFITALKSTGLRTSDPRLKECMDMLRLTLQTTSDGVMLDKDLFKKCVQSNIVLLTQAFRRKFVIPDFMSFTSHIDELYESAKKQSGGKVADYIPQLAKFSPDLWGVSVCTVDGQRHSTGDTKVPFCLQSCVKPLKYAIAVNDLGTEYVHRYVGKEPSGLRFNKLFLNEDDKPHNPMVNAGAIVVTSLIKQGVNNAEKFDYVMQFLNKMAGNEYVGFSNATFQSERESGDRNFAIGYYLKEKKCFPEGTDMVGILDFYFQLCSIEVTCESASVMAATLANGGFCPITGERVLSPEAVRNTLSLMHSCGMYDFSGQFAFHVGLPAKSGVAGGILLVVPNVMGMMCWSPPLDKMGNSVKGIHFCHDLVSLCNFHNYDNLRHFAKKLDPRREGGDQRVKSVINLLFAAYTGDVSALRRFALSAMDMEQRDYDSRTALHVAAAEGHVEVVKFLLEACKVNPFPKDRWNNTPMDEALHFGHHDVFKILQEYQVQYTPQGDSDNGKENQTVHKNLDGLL
Glucagon-like peptide 1 receptor (Homo sapiens), sequence (P43220 whole entry, looked up): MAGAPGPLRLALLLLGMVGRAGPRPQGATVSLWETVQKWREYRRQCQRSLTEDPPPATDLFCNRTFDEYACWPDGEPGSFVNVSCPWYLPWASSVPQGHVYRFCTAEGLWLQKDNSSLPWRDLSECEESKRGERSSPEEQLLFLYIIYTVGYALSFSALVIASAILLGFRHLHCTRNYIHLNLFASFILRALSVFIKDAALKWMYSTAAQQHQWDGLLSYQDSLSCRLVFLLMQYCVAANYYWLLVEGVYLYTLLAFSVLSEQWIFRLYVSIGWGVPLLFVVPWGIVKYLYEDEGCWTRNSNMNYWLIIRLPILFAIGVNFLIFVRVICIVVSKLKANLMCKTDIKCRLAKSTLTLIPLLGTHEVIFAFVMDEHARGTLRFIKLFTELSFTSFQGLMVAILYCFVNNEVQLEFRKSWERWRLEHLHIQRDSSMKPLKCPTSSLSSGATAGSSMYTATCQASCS

Regarding `O=c1c2ccccc2[se]n1-c1ccccc1`, the Potency in test [1] was 8090 nM (active); in test [2], 12800 nM (active); in [3] it was 28700 nM (active); in [5] it was 2820 nM (active); in test [6], 19000 nM (active). For the same molecule, the Potency result in test [4] and in test [8] was “inactive” throughout. For the same molecule, the molecule was called inactive in test [7].

In the case of `O=[N+]([O-])c1cc(I)c(O)c(I)c1`, the Potency result in test [2] was “inactive”.

With `CCCN1CCC[C@@H](c2cccc(O)c2)C1`, the Potency entry in test [5], in test [6] and in [9] was “inactive” in each case. Also, in test [7], the molecule was called inactive.

In the case of `O=C1CN=C(c2ccccc2)c2cc(Cl)ccc2N1CC1CC1`, the Potency result in test [1], in [2] and in test [4] was “inactive” in each case.

Turning to `CCOC(=O)c1ncn2c1[C@@H]1CCCN1C(=O)c1cc(OC)ccc1-2`, the Potency result in test [5], in test [6], in [9] and in test [8] was “inactive” in each case. The outcome in test [7] was inactive.

On to `CCCN1CCc2cc(O)cc3c2[C@H]1Cc1ccc(O)c(O)c1-3`, for which the Potency in test [5] was 1410 nM (active); in test [8], 65.1 nM (active). For the same molecule, the Potency entry in test [6] and in test [9] was “inactive” throughout. Moreover, the molecule was called inactive in test [7].

Regarding `[Cl-].[Cl-].[Hg+2]`, the Potency in [2] was 2560 nM (active); in test [4] it was 3160 nM (active).

In the case of `CCN1C[C@@]2(COC)C3[C@@H](OC)C4[C@@H]1C3([C@@H]1C[C@]3(O)[C@H](OC(=O)c5ccccc5)[C@@H]1[C@]4(OC(C)=O)[C@@H](O)[C@@H]3OC)[C@H](OC)C[C@H]2O`, the Potency result in [5], in test [6], in [9] and in test [8] was “inactive” each time. For the same molecule, the outcome in test [7] was inactive.

For `CNC(=O)Oc1ccccc1C(=O)Nc1ccccc1`, the Potency in test [1] was 14400 nM (active). For the same molecule, the Potency result in [2] and in test [4] was “inactive” throughout.

Regarding `C[N+]1(C)C2CCC1CC(OC(=O)c1c[nH]c3ccccc13)C2` (stereo not given), the Potency entry in test [1], in [2], in [4], in test [5], in test [6] and in test [9] was “inactive” throughout. Moreover, the Potency result in [8] is “inactive”. Further, the outcome in test [7] was inactive.

Take `C[N+]1(C)CCc2cc3c(cc2[C@H]1[C@@H]1OC(=O)c2c1ccc1c2OCO1)OCO3`: the Potency result in test [5], in test [6], in test [9] and in test [8] was “inactive” in each case. In [7], the result was inactive.

Turning to `CC(C)[C@@]1(NC(=O)[C@@H]2C[C@@H]3c4cccc5[nH]cc(c45)C[C@H]3N(C)C2)O[C@@]2(O)[C@@H]3CCCN3C(=O)[C@H](Cc3ccccc3)N2C1=O`, the Potency result in test [1], in test [6] and in [9] was “inactive” each time. Besides, the molecule was classed as inactive in test [7]. Also, in test [8], the Potency is 51.7 nM (active).

Regarding `c1ccc2cc(CC3=NCCN3)ccc2c1`, the Potency entry in test [1], in [2], in [4], in test [5], in test [6] and in [9] was “inactive” throughout. The Potency result in [8] is “inactive”. For the same molecule, in [7], the molecule was called inactive.

Regarding `CC12NC(Cc3ccccc31)c1ccccc12` (stereo not given), the Potency entry in test [3], in test [4], in test [5], in [9] and in test [8] was “inactive” throughout. In [7], the molecule was classed as inactive.

Turning to `CCS(=O)(=O)Nc1cccc(C(=C2CCCCC2)c2cnc[nH]2)c1`, the Potency entry in [5], in test [9] and in test [8] was “inactive” in each case. In addition, the molecule was classed as inactive in test [7].

In the case of `CCCN(CCC)CCc1ccc(O)c(O)c1`, the Potency result in [6] and in [9] was “inactive” throughout. In addition, the call in test [7] was inactive. Moreover, the Potency in test [8] is 92 nM (active).

`N[C@@H](Cn1ccc(=O)[nH]c1=O)C(=O)O`: the Potency result in [5], in test [9] and in test [8] was “inactive” in each case. Further, the molecule was classed as inactive in [7].

Consider `CC(C)(C)c1cc(C=C(C#N)C#N)cc(C(C)(C)C)c1O`, for which, in test [5], the Potency was 12600 nM (active). Besides, the molecule was classed as inactive in test [7]. In addition, the Potency result in [9] and in test [8] was “inactive” each time.

As to `CCCN(CCC)[C@@H]1CCc2cccc(O)c2C1`, the Potency entry in test [6] and in [9] was “inactive” throughout. In test [7], the call was inactive.

For `CCCN1CCc2cccc3c2[C@H]1Cc1ccc(O)c(O)c1-3`, in test [5], the Potency is 1410 nM (active). The result in test [7] was inactive. Further, the Potency entry in test [9] was “inactive”.

With `C[C@@H]1[C@@H]2Cc3ccc(O)cc3[C@@]1(C)CCN2CC1CC1`, the Potency result in test [6] was “inactive”.

Take `O=[N+]([O-])/C=C/c1ccc2c(c1)OCO2`: the Potency in test [5] is 12600 nM (active). In test [7], the call was inactive. The Potency entry in test [9] and in test [8] was “inactive” each time.

Turning to `CCCCCCCCCCCCCC(=O)O[C@@H]1[C@@H](C)[C@@]2(O)[C@@H](C=C(CO)C[C@@]3(O)C(=O)C(C)=C[C@@H]23)C2C(C)(C)[C@@]21OC(C)=O` (stereo not given in full), the Potency result in test [6] and in test [9] was “inactive” each time. Besides, in [7], the molecule was classed as inactive.

As to `C#CCN[C@H](C)Cc1ccccc1`, the Potency result in test [5], in [9] and in test [8] was “inactive” in each case. Besides, the call in test [7] was inactive.

On to `C[N+]1(C)CCOC(O)(c2ccc(-c3ccc(C4(O)C[N+](C)(C)CCO4)cc3)cc2)C1` (stereo not given), for which the Potency entry in test [6], in [9] and in test [8] was “inactive” in each case. In addition, in [7], the molecule was classed as inactive.

As to `Cc1c2ccncc2c(C)c2c1[nH]c1ccccc12`, in test [7], the call was inactive. The Potency result in [9] and in test [8] was “inactive” in each case.

Turning to `COc1ccc2c(c1O)-c1cccc3c1[C@@H](C2)N(C)CC3`, the Potency in [5] was 3550 nM (active). In addition, in [7], the molecule was classed as inactive. Also, the Potency entry in test [9] and in test [8] was “inactive” in each case.

For `NC(=O)COc1c(F)cc(SCCNS(=O)(=O)c2ccccc2)cc1F`, the Potency result in test [5], in test [6], in [9] and in [8] was “inactive” in each case. For the same molecule, the call in test [7] was inactive.

On to `CCCC[N+]1(C)C2CC(OC(=O)[C@H](CO)c3ccccc3)CC1C1OC12` (stereo not given in full), for which the Potency entry in [5], in test [9] and in test [8] was “inactive” in each case. Besides, the result in [7] was inactive.

For the molecule `c1ccc2c(N3CCNCC3)cccc2c1`, the Potency entry in [6], in [9] and in test [8] was “inactive” each time. For the same molecule, the molecule was classed as inactive in test [7].

With `C=CCN1CCc2cccc3c2[C@H]1Cc1ccc(O)c(O)c1-3`, the Potency is 891 nM (active) in [5] and 51.7 nM (active) in test [8]. Moreover, the result in test [7] was inactive. Moreover, the Potency result in [9] was “inactive”.
